Source: PubChem BioAssay
An excerpt weighted towards active compounds, which were near 8.2% of everything screened.
SW480 rerep: induces DNA re-replication in SW480 colon adenocarcinoma cells | AID 624297 | 340,000 tested, 1.8% active | Potency, µM (titrated, usually from 46.1 µM), for the others: at the top dose re-replication activation, most hits filed as activators | SW480 DNA re-replication, Hoechst DNA content imaging, 48 h; note: % of control where 0% means no effect; nearly all actives have a fitted effect of over 55% in size
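Cells (250 per well) received 23 nL compound or DMSO by pin tool and were kept 48 hr at 37 C, 5% CO2. Nuclei were then stained with Hoechst for 40 min and scanned for DNA content.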
KB-V1 cytotox: KB-V1 MDR subline cytotoxicity; KB-V1 MDR cells viability, CellTiter-Glo, 72 h; Potency, µM (doses to about 46.1 µM), most hits filed as cytotoxic; 400,000 tested, 3.4% active; note: % is set by controls: 0 for no effect and ±100 for the full control effect; nearly all actives have a fitted effect of over 60% in size
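Luminescent ATP read-out (CellTiter-Glo, 10 min) measures survival of drug-selected KB-V1 MDR cells after 72 h, 37 degrees C compound exposure. Medium: phenol-red-free DMEM, 10% FBS. Values from fitted concentration-response curves.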
KB-3-1 tox: kills parental KB-3-1 adenocarcinoma cells; KB-3-1 viability, CellTiter-Glo ATP luminescence, 72 h; Potency, µM (top dose mostly 46.1 µM), most hits filed as cytotoxic; 400,000 tested, 1.4% active; AID 1347075; note: % is set by controls: 0 for no effect and ±100 for the full control effect; nearly all actives have a fitted effect of over 60% in size
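KB-3-1 cells, DMEM (no phenol red) + 10% FBS; compound by pin transfer, 72 h, 37 °C. Readout: CellTiter-Glo luminescence after 10 min. Data normalized, curve-fitted.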
MCF10A rereplic: inducers of DNA re-replication in MCF 10A breast cells; MCF 10A DNA re-replication, Hoechst nuclear intensity, 48 h; AID 624296; 350,000 tested, 2.9% active; Potency, µM (top dose mostly 46.1 µM), inactives show at the top dose activity, positive = re-replication, actives largely listed as activators; note: % of control where 0% means no effect; nearly all actives have a fitted effect of over 50% in size
ELG1 repair inh: blocks ELG1-dependent DNA repair in HEK293T cells | Potency, µM (top dose mostly 46.1 µM), without a hit: at the highest dose activity change, negative = inhibition, actives largely listed as inhibitors | 330,000 tested, 2.3% active | HEK293T ELG1-luciferase reporter, luminescence, 16 h; DNA damage induced by 5-fluorouridine; note: % is set by controls: 0 for no effect and ±100 for the full control effect; nearly all actives have a fitted effect of over 55% in size
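Cells (2,000 per well) received 5-fluorouridine plus test compound or DMSO and were incubated 16 hr at 37 °C, 5% CO2. Luciferase activity was read by luminescence 30 min after ONE-Glo addition; signal suppression marked inhibition of damage-induced ELG1 function.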
ELG1 Luc conf: human ELG1 repair inhibition, luciferase-tagged ELG1 confirmation. shares compounds with ELG1 repair inh. HEK293T ELG1-luciferase levels, luminescence; cells co-treated with 5-fluorouridine. Potency, µM (highest dose often 46.1 µM), for the others: at the highest dose activity change, negative = inhibition, actives largely listed as inhibitors. 670 tested, 68% active. AID 624248; note: % is set by controls: 0 for no effect and ±100 for the full control effect; nearly all actives have a fitted effect of over 55% in size
ELG1-Luc MMS: inhibits ELG1-dependent repair under MMS stimulation in HEK293T cells | shares compounds with ELG1 repair inh | HEK293T luciferase-tagged ELG1 level, MMS stimulated | Potency, µM (highest dose often 46.1 µM), for the others: at the top dose activity change, negative = inhibition, usual class: inhibitors | 670 tested, 53% active | AID 624249; note: % is set by controls: 0 for no effect and ±100 for the full control effect; nearly all actives have a fitted effect of over 60% in size
ELG1 5-FU: confirmation of ELG1 repair inhibitors: viability with 5FU. cell viability with 5-FU, ELG1-dependent repair. 670 tested, under 10 active. Potency, µM (titrated, usually from 46.1 µM), for inactives: top-dose activity change, negative = viability loss, most hits filed as cytotoxic. shares compounds with ELG1 repair inh;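 note: ELG1-luc HEK293T cells cotreated with 5-fluorouridine at 10 µM final; viability measured 16 h after compound addition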
ELG1 MMS cell: confirmation of ELG1 repair inhibitors: viability with MMS; shares compounds with ELG1 repair inh; Cell viability with MMS, ELG1-dependent DNA repair; 670 tested, 33% active; Potency, µM (highest dose often 46.1 µM), for inactives: at the top dose activity change, negative = viability loss, hits mostly cytotoxic;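 note: ELG1-luc HEK293T cells co-treated with 10 µM MMS; viability read 16 h after compound addition; % is set by controls: 0 for no effect and ±100 for the full control effect; nearly all actives have a fitted effect of over 60% in size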
ELG1 unstim viab: unstimulated viability counter-screen for ELG1 repair hits; shares compounds with ELG1 repair inh; cell viability counter-screen, unstimulated, luminescence; Potency, µM (series often up to 45.9 µM), inactives show at the top dose activity change, negative = loss of viability, most hits filed as cytotoxic; 900 tested, 8% active;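 note: compound exposure lasted 16 hours before reading; % is set by controls: 0 for no effect and ±100 for the full control effect; nearly all actives have a fitted effect of over 55% in size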
* marks the source's active call; other numbers are inactive results; i = inactive; ? = inconclusive; / = no result given; ! = not confirmed by another sample; [ ] = dose if it differs, or a comment. Calls come from the whole dose curve; as a rule, active = well fitted curve in the direction sought with a large enough effect; inconclusive = small, poorly fitted or top-dose-only effect, or another doubt; inactive = no such curve, though single readings can be large; an effect the other way counts as inactive or inconclusive. Potency is the fitted concentration of half-maximal effect.

SMILES | SW480 rerep | KB-V1 cytotox | KB-3-1 tox | MCF10A rereplic | ELG1 repair inh | others
CC(C)C[C@H](NC(=O)c1nc[nH]c1C(=O)N1CCNCC1)C(=O)OCc1ccccc1 | -8.0% | i | i | -2.4% | 2.6%
COc1c(/C=N/NC(N)=S)c(C)nn1-c1ccccc1 | 3.0% | 9.2µM* | ? | 3.5% | 1.9%
O=C(NCc1ccccc1F)C1CC(=O)N(Cc2ccco2)C1 (centres undefined) | / | i | ? | / | /
COc1cc2nc(NCC3CCCO3)n3nc(-c4cccnc4)nc3c2cc1OC (centres undefined) | -3.3% | i | i | -1.5% | 2.31µM* | ELG1 Luc conf=3.97µM*;ELG1-Luc MMS=17.7µM*;ELG1 5-FU=?;ELG1 MMS cell=5.2%;ELG1 unstim viab=-11.5%
CCn1c(=O)c(C(=O)Nc2ncccc2C)c(O)c2ccccc21 | 24.2% | 4.61µM* | ? | 15.6% | -26.3%
NC(=O)c1ccc(N2CCN(c3ccc(O)cc3)CC2)c([N+](=O)[O-])c1 | -1.5% | i | i | -7.2% | 4.11µM* | ELG1 Luc conf=6.28µM*;ELG1-Luc MMS=4.7%;ELG1 5-FU=?;ELG1 MMS cell=?;ELG1 unstim viab=-1.5%
COc1ccc(-c2cc(C(F)(F)F)nc(N3CCCCC3)n2)cc1OC | 9.1% | ? | i | ? | -10.8%
O=C1CCc2cc(S(=O)(=O)Nc3cccc(F)c3)cc3c2N1CC3 | ? | ? | i | ? | 22.4%
CCOC(=O)N1CCN(C(=O)C[C@@H]2C[C@@]3(C(=O)OCC)CCC=C3N(Cc3ccc(Cl)cc3Cl)C2=O)CC1 | / | 10.3µM* | i | / | /
OC(Cn1ccnc1)c1ccc(Cl)cc1Cl (centres undefined) | 0.3%[9.22 µM] | ? | ? | -0.2% | 11.2%
O=[N+]([O-])c1ccccc1/C=C1\C=Cc2ccccc21 | / | i | i | / | /
COc1ccc(C2Nc3ccccc3C(=O)N2c2ccccc2F)cc1COc1ccc(NC(C)=O)cc1 (centres undefined) | / | i | i | / | /
Cc1cc(N2CCN(Cc3cn(C)nc3-c3cccc(Cl)c3)CC2)cc(C)n1 | 23.1µM* | ? | 9.2µM* | ? | ?
CCOc1ccc(S(=O)(=O)NCCC(=O)OCC(=O)c2ccc(NC(C)=O)cc2)cc1 | -3.4% | i | i | -0.1% | 6.9%
CC(C)(C)c1ccc(C(=O)NC(=S)Nc2ccc(N3CCOCC3)cc2)cc1 | -1.3% | i | i | ? | ?
COc1ccc(CCN2C(=O)C3C4C=CC(C3C2=O)C2C(=O)N(CCc3ccc(OC)c(OC)c3)C(=O)C42)cc1OC (centres undefined) | 3.2% | i | ? | 2.5% | 3.26µM* | ELG1 Luc conf=?;ELG1-Luc MMS=6.28µM*;ELG1 5-FU=-2.8%;ELG1 MMS cell=4.99µM*;ELG1 unstim viab=?
Cc1ccc2[nH]c(=O)c(CN(CC3CCCO3)S(=O)(=O)c3cccc4nsnc34)cc2c1 (centres undefined) | -0.2% | i | i | -2.4% | ?
C[C@H](CO)N1C[C@H](C)[C@H](CN(C)Cc2ccncc2)Oc2ccc(NC(=O)Nc3ccc(C(F)(F)F)cc3)cc2CC1=O | ? | i | 6.51µM* | ? | ?
CC1CCc2nc(N)c(C#N)c(-c3cccnc3)c2C1 (centres undefined) | -3.3% | i | i | ? | 1.16µM* | ELG1 Luc conf=1.58µM*;ELG1-Luc MMS=14.1µM*;ELG1 5-FU=2.9%;ELG1 MMS cell=22.3µM*;ELG1 unstim viab=-2.4%
COc1ccc(-c2nnc(SC(C)C(=O)Nc3cccc(Cl)c3)o2)cc1 (centres undefined) | -8.7% | i | i | 1.2% | ? | ELG1 unstim viab=1.4%
COc1ccc(CSCC(=O)Nc2ccccc2SC)cc1 | ? | 18.4µM* | ? | ? | -5.5%
CCCCn1c(N)c(N(CC(C)C)C(=O)c2ccc(-c3ccc(Cl)cc3)o2)c(=O)[nH]c1=O | -7.5% | ? | ? | 23.1µM* | 14.6µM*
c1ccc(-c2cc3cc4c(cc3cn2)OCO4)cc1 | 10.2% | i | i | ? | ? | ELG1 unstim viab=?
COc1ccccc1CN(C)CC(=O)Nc1cccc2ccccc12 | -15.8% | i | i | 1.5% | -8.3%
O=C(Nc1nc(-c2ccccc2)cs1)C1CCCCN1S(=O)(=O)c1ccc(Cl)cc1 (centres undefined) | 20.7% | 13µM* | ? | ? | ?
SMILES | SW480 rerep | KB-V1 cytotox | KB-3-1 tox | MCF10A rereplic | ELG1 repair inh | others
CCN(CC)S(=O)(=O)c1ccc2c(c1)c(=O)c(C(=O)NCCCN(C)c1ccccc1)cn2C | 1.4% | i | i | 0.8% | ?
CC(C)Cn1c(N)c(C(=O)COC(=O)c2ccccc2Cl)c(=O)n(C)c1=O | 2.2% | i | i | -2.0% | ?
COc1ccc(OC[C@@H](O)CNC(=O)c2cccc3c2C(=O)c2ccc(-c4ccc(F)cc4OCc4ccccc4)cc2S3(=O)=O)cc1 | -0.2% | i | i | 19.2% | 2.31µM* | ELG1 Luc conf=3.15µM*;ELG1-Luc MMS=4.8%;ELG1 5-FU=?;ELG1 MMS cell=?;ELG1 unstim viab=0.4%
CCN(CC)C(=O)c1ccc2c3c(cccc13)C(=O)N(CCc1ccc(OC)c(OC)c1)C2=O | 110.0% | 7.31µM* | ? | ? | 4.61µM* | ELG1 Luc conf=11.2µM*;ELG1-Luc MMS=9.96µM*;ELG1 5-FU=?;ELG1 MMS cell=22.3µM*;ELG1 unstim viab=25µM*
Nc1ccc2nc(-c3ccc(Cl)cc3)[nH]c2c1 | 1.7% | i | 18.4µM* | ? | ?
COc1ccc(-c2cc(C(F)F)n3ncc(C(=O)Nc4cccc(S(=O)(=O)N5CCOCC5)c4)c3n2)cc1 | -3.3% | i | i | ? | 3.66µM* | ELG1 Luc conf=?;ELG1-Luc MMS=22.0%;ELG1 5-FU=12.0%;ELG1 MMS cell=-5.2%;ELG1 unstim viab=-12.9%
O=C(Nc1ccccc1)c1cnc(-c2ccccc2)nc1-c1ccccc1 | 13µM* | 10.3µM* | i | ? | ?
C#CCOCCOCCOCCNc1nc(N2CCN(C(=O)CCCCCCCCCCNC(=O)[C@@H]([C@H](C)O)n3cc(C)nn3)CC2)nc(N2CCN(C(=O)CCCCCCCCCCNC(=O)[C@@H]([C@H](C)O)n3cc(C)nn3)CC2)n1 | 2.2% | i | ? | 13µM* | ?
O=C1c2ccc3c4c(ccc(c24)C(=O)N1Cc1cccnc1)C(=O)N(Cc1cccnc1)C3=O | / | / | / | / | 0.2%
